Test results: the supplement of paper PMC11006884
Of roughly 6,500 targets only a part is listed; those with a hit were picked by preference. About 2% of all pairs of compound and target were hits. Values without a mark were called inactive.

compound: COC(=O)C#Cc1ccccc1 [methyl 3-phenylpropiolate]; experiment: log2 ratio of iodoacetamide-alkyne labeling of the cysteine site, DMSO over compound (competition); higher = stronger covalent engagement of the cysteine by the compound, active = 1 or more; conditions: 500 µM; treatment time 1 h; system: HEK293T cell lysate
In short: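 For each cysteine, the log2 competition ratio is mean control-channel reporter intensity over mean compound-channel reporter intensity. HEK293T lysate (2 mg/mL) was exposed to vehicle or electrophile (500 µM, 1 h, ambient temperature), labelled with iodoacetamide alkyne (1 h), clicked to sCIP-TMT reagents, digested overnight with trypsin at 37 °C, streptavidin-enriched and analysed by Orbitrap Eclipse LC-MS/MS with FAIMS and FragPipe. Cysteines quantified in only one of three replicates, each with duplicate channels, were excluded.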

UniProt O95197, sequence (O95197 whole entry): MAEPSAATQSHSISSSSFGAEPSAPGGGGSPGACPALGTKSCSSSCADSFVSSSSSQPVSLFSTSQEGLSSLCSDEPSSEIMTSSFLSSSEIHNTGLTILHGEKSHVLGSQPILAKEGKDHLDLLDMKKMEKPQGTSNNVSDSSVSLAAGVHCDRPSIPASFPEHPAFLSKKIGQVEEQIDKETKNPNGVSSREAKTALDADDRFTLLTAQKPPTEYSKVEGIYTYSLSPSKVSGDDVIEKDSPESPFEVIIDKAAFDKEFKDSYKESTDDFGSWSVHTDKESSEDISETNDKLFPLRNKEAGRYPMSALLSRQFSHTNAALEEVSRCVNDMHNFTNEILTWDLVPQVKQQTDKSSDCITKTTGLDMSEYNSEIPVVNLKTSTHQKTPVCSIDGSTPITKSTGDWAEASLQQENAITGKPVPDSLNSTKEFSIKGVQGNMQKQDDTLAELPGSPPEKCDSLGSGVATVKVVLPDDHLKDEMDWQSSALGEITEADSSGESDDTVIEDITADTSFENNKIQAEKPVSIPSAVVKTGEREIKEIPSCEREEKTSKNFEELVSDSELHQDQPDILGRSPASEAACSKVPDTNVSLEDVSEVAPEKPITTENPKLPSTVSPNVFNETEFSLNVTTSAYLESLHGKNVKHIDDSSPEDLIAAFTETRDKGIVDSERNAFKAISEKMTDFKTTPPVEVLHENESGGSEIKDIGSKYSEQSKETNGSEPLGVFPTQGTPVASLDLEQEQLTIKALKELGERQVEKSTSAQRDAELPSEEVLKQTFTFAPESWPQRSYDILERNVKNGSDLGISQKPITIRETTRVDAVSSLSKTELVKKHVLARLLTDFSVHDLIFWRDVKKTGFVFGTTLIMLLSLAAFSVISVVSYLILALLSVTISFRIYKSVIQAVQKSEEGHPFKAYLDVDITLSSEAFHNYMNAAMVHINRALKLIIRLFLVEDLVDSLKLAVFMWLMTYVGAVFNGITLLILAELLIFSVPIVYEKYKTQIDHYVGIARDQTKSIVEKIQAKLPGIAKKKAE
UniProt P51991, sequence (P51991 whole entry, looked up): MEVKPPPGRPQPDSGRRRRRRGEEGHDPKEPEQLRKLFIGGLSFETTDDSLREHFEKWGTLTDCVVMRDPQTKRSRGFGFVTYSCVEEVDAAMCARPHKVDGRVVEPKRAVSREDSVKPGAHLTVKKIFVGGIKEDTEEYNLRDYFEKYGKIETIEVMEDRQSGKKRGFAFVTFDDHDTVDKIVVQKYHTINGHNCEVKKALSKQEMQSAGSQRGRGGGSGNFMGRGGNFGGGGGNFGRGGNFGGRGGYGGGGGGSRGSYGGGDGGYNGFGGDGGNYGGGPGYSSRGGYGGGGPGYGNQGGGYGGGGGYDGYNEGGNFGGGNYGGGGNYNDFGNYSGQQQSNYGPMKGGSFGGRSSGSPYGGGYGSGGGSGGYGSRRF
UniProt P31751, sequence (P31751 whole entry, looked up): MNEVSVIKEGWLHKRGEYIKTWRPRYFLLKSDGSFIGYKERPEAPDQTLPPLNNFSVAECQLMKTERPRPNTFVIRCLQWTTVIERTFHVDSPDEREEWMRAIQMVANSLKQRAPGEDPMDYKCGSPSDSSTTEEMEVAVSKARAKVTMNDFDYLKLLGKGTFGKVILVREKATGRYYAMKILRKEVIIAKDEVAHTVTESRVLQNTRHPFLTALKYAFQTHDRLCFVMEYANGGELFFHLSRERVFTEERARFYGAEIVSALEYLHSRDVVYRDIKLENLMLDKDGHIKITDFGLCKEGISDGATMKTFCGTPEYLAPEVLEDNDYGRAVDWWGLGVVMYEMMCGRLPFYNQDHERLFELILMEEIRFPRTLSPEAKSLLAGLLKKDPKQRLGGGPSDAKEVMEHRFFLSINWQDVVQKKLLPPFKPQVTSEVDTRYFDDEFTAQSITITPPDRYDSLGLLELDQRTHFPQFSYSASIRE
UniProt O95757, sequence (O95757 whole entry, looked up): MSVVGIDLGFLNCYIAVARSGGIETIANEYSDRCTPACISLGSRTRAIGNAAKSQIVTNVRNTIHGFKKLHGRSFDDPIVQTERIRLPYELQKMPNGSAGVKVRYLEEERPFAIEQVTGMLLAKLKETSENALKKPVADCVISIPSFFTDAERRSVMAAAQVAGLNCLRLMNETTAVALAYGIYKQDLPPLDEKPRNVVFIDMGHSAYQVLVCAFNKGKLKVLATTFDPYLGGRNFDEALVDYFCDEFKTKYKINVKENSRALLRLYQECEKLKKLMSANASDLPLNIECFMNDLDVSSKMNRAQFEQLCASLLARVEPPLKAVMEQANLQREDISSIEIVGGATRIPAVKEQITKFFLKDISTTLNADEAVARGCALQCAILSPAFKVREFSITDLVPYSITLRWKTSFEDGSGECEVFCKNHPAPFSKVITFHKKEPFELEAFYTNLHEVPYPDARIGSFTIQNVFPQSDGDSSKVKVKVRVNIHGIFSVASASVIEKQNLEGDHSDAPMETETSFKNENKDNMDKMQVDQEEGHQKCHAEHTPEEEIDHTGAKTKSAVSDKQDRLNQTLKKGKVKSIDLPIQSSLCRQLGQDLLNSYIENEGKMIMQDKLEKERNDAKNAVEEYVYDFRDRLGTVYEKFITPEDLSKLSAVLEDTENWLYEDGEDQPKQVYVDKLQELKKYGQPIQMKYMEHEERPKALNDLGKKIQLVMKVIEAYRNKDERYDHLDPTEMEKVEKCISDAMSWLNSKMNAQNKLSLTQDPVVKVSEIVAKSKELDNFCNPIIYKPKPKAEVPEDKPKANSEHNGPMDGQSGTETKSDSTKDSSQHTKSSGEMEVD
UniProt P41091, sequence (P41091 whole entry, looked up): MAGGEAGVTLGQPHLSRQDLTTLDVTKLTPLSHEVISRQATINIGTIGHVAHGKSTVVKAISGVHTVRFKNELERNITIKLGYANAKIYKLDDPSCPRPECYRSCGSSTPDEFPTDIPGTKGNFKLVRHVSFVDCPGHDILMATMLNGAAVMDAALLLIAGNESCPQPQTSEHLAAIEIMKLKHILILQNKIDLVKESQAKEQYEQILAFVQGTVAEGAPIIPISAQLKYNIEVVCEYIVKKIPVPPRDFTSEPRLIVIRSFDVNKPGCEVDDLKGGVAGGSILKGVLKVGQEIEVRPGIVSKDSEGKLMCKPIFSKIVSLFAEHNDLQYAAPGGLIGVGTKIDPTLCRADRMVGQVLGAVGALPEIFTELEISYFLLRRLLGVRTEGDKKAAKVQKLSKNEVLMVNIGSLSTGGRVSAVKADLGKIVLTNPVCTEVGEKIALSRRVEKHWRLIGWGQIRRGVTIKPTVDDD
UniProt P50502, sequence (P50502 whole entry, looked up): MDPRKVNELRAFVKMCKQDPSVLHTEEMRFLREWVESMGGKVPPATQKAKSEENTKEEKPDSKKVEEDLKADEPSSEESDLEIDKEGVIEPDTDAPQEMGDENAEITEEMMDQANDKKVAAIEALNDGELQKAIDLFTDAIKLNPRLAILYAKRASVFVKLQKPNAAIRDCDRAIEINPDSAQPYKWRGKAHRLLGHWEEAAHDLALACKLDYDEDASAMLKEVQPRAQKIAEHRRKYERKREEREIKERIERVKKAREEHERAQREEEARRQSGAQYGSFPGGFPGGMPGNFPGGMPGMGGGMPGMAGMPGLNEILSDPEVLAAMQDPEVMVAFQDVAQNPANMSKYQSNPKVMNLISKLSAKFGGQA
UniProt P09543, sequence (P09543 whole entry, looked up): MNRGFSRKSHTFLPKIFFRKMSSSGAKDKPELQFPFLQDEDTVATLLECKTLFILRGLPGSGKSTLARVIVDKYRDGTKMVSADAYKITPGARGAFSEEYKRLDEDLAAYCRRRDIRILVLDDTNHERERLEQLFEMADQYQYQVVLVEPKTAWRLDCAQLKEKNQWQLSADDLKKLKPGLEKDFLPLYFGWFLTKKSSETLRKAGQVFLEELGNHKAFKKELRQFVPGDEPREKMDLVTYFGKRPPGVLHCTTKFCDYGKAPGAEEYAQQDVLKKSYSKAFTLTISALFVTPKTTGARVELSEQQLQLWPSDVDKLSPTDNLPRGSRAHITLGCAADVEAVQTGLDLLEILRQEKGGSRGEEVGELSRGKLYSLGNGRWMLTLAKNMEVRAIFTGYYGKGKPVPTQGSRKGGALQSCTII
UniProt P31948, sequence (P31948 whole entry, looked up): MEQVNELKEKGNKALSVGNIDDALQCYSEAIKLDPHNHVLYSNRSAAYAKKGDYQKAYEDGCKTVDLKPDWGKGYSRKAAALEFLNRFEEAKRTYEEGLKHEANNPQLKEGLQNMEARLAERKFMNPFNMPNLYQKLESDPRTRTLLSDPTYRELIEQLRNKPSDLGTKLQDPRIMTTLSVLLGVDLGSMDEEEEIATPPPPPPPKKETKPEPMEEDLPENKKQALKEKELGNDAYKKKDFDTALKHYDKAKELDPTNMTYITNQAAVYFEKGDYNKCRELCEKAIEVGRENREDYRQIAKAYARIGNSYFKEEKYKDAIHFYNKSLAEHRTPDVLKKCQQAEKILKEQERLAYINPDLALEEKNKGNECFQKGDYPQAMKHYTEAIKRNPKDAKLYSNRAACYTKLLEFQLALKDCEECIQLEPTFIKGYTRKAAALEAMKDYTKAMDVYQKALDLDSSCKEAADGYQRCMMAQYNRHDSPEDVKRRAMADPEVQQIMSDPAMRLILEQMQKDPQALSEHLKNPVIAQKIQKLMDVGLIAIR
UniProt P06132, sequence (P06132 whole entry, looked up): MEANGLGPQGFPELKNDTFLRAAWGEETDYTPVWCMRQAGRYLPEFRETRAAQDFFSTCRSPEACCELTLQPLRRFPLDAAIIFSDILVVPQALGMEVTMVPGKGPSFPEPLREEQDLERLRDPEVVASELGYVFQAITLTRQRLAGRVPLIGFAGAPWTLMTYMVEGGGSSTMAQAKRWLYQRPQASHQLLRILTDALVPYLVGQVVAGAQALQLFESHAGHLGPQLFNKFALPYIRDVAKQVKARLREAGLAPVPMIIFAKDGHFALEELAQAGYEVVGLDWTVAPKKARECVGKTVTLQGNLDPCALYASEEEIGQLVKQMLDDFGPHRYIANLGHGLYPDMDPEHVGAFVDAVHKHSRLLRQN

Row | Target | log2 ratio of iodoacetamide-alkyne labeling
1 | TTK C322 (UniProt P33981) | 1.29 (active)
2 | RANBP2 C3071 (UniProt P49792) | 0.0882
3 | MAP4K4 C202 (UniProt O95819) | 0.624
4 | EPRS C92 (UniProt P07814) | 0.571
5 | HSPA4L C167 (UniProt O95757) | -0.00119
6 | AKT2 C297 (UniProt P31751) | 0.698
7 | STIP1 C339 (UniProt P31948) | 0.0728
8 | CNP C111 (UniProt P09543) | 0.0267
9 | ST13 C209 (UniProt P50502) | 0.272
10 | UniProt P49753_C401 | 0.0763
11 | POLR1A C613 (UniProt O95602) | 0.472
12 | HNRNPA3 C85 (UniProt P51991) | 0.23
13 | EIF2S3 C105 (UniProt P41091) | 0.341
14 | UROD C308 (UniProt P06132) | 0.28
15 | RTN3 C34 (UniProt O95197) | 1.43 (active)
